Assay outcomes (PubChem)
Compounds with a hit are over-represented: about 5.2% of the library has one in this group of screens.
VDR inhibitor = Inhibitors of the vitamin D receptor (VDR): qHTS; Vitamin D3 receptor (Homo sapiens), P11473; VDR-SRC2-3 peptide fluorescence polarization, 2 h; Potency, µM, usual class: inhibitors; 0.93% of 400,000 active
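The screen uses fluorescence polarization to detect compounds that interfere with recruitment of the SRC2-3 coactivator peptide to VDR; plates are read after 2 h at room temperature.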
rTrxR1 inhibitor = qHTS Assay for Inhibitors of Mammalian Selenoprotein Thioredoxin Reductase 1 (TrxR1): qHTS; 1% of 390,000 active; Thioredoxin reductase 1, cytoplasmic (Rattus norvegicus), O89049; recombinant rTrxR1, NADPH fluorescence consumption, selenite substrate; Potency, µM (doses to about 114 µM), actives largely listed as inhibitors; also: nearly all actives have a fitted effect of over 65% in size
Target sequence (O89049 whole entry, looked up): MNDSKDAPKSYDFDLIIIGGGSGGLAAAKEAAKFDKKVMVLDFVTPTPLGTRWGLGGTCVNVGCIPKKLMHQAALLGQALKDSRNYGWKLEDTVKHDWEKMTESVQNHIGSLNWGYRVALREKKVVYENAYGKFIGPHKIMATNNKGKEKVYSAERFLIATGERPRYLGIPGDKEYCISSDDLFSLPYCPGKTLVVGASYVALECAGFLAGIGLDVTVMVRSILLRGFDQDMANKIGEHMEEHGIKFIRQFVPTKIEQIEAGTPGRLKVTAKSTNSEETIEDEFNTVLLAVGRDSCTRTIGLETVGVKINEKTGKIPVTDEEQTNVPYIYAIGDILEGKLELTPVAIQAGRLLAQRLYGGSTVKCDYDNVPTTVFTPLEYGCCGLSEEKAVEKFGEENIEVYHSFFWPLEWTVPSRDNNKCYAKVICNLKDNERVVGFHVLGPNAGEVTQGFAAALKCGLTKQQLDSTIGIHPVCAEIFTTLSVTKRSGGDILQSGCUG
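Rat TrxR1 (90 nM in the dispensed reagent) was pre-reduced with 400 uM NADPH for 5 min at room temperature, then incubated with compound for 15 min. After 400 uM selenite was added, NADPH fluorescence (Ex 340/Em 450 nm) was followed for 8 min.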
Sfp inh = qHTS Assay for Inhibitors of Bacillus subtilis Sfp phosphopantetheinyl transferase (PPTase) | 4'-phosphopantetheinyl transferase ffp (Bacillus subtilis), Q9F4F7 | Biochemical Sfp PPTase activity, qHTS | Potency, µM, actives largely listed as inhibitors | 3.5% of 310,000 active | AID 1490, 2009;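 also: the enzyme is Sfp with the accession as filed and its product quenches rhodamine fluorescence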
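With Hepes-Na pH 7.6 buffer containing 10 mM MgCl2, Sfp (15 nM) modified BHQ-2-YbbR (12.5 uM) using rhodamine-CoA (5 uM). Two reads 30 minutes apart at 525/598 nm yielded each well's rate.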
TrxR1 substrate = qHTS Assay for Substrates of Mammalian Selenoprotein Thioredoxin Reductase 1 (TrxR1): qHTS. Potency, µM (highest dose often 114 µM). 0.01% of 390,000 active. Thioredoxin reductase 1, cytoplasmic (Rattus norvegicus), O89049. purified TrxR1 substrate turnover, NADPH consumption readout. AID 588456, 2011; also: nearly all actives have a fitted effect of over 50% in size
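Rat TrxR1, dispensed at 90 nM, was prereduced with 400 uM NADPH (final) for 5 min at ~22 deg C, then incubated with compound 15 min before 400 uM selenite. A first-read NADPH fluorescence drop versus no-compound background flagged substrates.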
mIDH1 inhibitor = qHTS for Inhibitors of mutant isocitrate dehydrogenase 1 (IDH1): qHTS | Potency, µM (top dose mostly 76.6 µM), actives largely listed as inhibitors | Isocitrate dehydrogenase [NADP] cytoplasmic (Homo sapiens), O75874 | IDH1-R132H enzyme, NADPH consumption, diaphorase/resazurin fluorescence | 0.093% of 390,000 active; also: nearly all actives have a fitted effect of over 65% in size
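IDH1-R132H (0.5 ug/mL) preincubated 30 min with compound, then NADPH (0.016 mM) and alpha-KG (2 mM) added; 80 min at RT, pH 7.5. Remaining NADPH coupled via diaphorase/resazurin to fluorescence (540/590 nm); concentration-response curves normalized to no-enzyme control.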
PLK1 PBD inh = qHTS for Inhibitors of PLK1-PDB (polo-like kinase 1 - polo-box domain): Primary Screen; Potency, µM, hits mostly inhibitors; 2.8% of 360,000 active; Serine/threonine-protein kinase PLK1 (Homo sapiens), P53350; Plk1 PBD binding of FITC phosphopeptide, fluorescence polarization; also: series mostly up to about 57 µM; nearly all actives have a fitted effect of over 65% in size
A number is an active result; 0 = inactive; ? = inconclusive; - = no result shown; ! = not active in a repeat; [ ] = remark or other dose. Calls follow the shape of the dose curve; as a rule, active = well fitted curve in the direction sought with a large enough effect; inconclusive = small, poorly fitted or top-dose-only effect, or another doubt; inactive = no such curve, though single readings can be large; an effect the other way counts as inactive or inconclusive.

SMILES	VDR inhibitor	rTrxR1 inhibitor	Sfp inh	TrxR1 substrate	mIDH1 inhibitor	PLK1 PBD inh
Oc1c(CN2CCCCC2)cc(Br)c2cccnc12	0	?	45µM	0	0	?
Cc1cccn2c(=O)c(/C=C(\C#N)C(=O)NC3CCS(=O)(=O)C3)c(Oc3ccccc3Cl)nc12 (stereo not drawn)	18µM	0	0	0	0	0
COc1ccc(OC)c(NC(=O)CCc2nc(-c3ccc(C)cc3)no2)c1	0	0	-	0	0	-
CCCN1CNc2c(c(=O)[nH]c(=S)n2CCC(C)C)C1	0	0	-	0	-	-
COc1cccc(-c2ocnc2C(=O)Nc2ccc(N3CCOCC3)cc2N2CCOCC2)c1	0	0	0	0	0	0
COc1ccc(-c2cc(-c3ccccc3)no2)cc1	0	0	-	0	0	0
C=CC[C@@H]1C=C[C@H](O/N=C(\C)CCN2CCCc3nc(C)c(C)cc32)[C@H](CO)O1	-	-	0	-	-	-
Cc1ccc([C@H]2N[C@]3(CCCN(Cc4ccc(Cl)cc4)C3=O)[C@H]3C(=O)N(C)C(=O)[C@@H]23)cc1	-	-	-	-	0	0
Cc1ccc(N2CCN(c3nc4ccc(C)cc4n4nnnc34)CC2)c(C)c1	0	0	-	0	0	-
CCNC(=S)N/N=C1\C(=O)c2cccc3cccc1c23	0	0	0	0	0	0
Cc1snnc1C(=O)NC(=S)Nc1ccccc1	0	15.8µM	39.8µM	0	0	0
CCc1ccc(NC(=O)Cn2cnc3nc4c(cc3c2=O)CCCC4)cc1	0	0	-	0	0	-
O=C(/C=C/c1cccc([N+](=O)[O-])c1)NC(=S)Nc1cccc(NC(=O)c2ccccc2Cl)c1	0	0	0	0	0	0
CCNC(=S)N(Cc1cc2cc(C)ccc2[nH]c1=O)C1CCCC1	0	0	56µM	0	0	0
COc1ccc(NC2CC(=O)N(c3ccccc3)C2=O)cc1 (stereo not drawn)	0	0	0	0	0	0
COc1cccc(C(=O)N2N=C(c3cccc(OC)c3)CC2(O)C(F)(F)F)c1 (stereo not drawn)	0	0	0	0	0	0
CC(C)(C)c1cc(CN(CCO)CCO)cc(C(C)(C)C)c1O	?	3.55µM	0	0	0	2.12µM
COc1ccc(S(=O)(=O)Nc2cccc(F)c2)cc1C	0	0	0	0	0	0
O=C(c1ccc(S(=O)(=O)Cc2cc(F)ccc2F)c([N+](=O)[O-])c1)N1CCOCC1	-	-	-	-	0	27µM
Cc1ccc(C(=O)Oc2ccc(Br)cc2C(=S)N2CCOCC2)cc1	0	0	0	0	0	?
COc1ccccc1C(=O)NCCC(=O)N(C)CC(=O)Nc1c(Cl)cccc1Cl	0	0	-	0	0	0
COc1ccc(CNC(=O)COC(=O)c2ccc(F)c(S(=O)(=O)N3CCCCC3)c2)cc1OC	0	0	0	0	0	0
COc1ccc2c(c1)CC/C(=C/c1ccco1)C2=O	0	0	0	0	0	0
CC(C)C[C@H](NC(=O)CN(C)C(=O)[C@H](Cc1ccccc1)NC(=O)[C@H](Cc1ccccc1)NC(=O)[C@H](CCC(N)=O)NC(=O)[C@H](CCC(N)=O)NC(=O)[C@@H]1CCCN1C(=O)[C@H](CCCCN)NC(=O)[C@@H]1CCCN1C(=O)[C@@H](N)CCCN=C(N)N)C(=O)N[C@@H](CCS(C)(=O)=O)C(N)=O	0	-	0	-	-	-
O=C1N[C@@H]2[C@H](CCCCC(=O)Oc3ccc([N+](=O)[O-])cc3)SC[C@H]2N1	?	-	0	-	-	-
SMILES	VDR inhibitor	rTrxR1 inhibitor	Sfp inh	TrxR1 substrate	mIDH1 inhibitor	PLK1 PBD inh
COc1cc(C)ccc1OCCOc1cc(C)ccc1Cl	0	0	0	0	0	24µM
COc1ccc(C(=O)Nc2nc3c(s2)Cc2cc(OC)ccc2-3)cc1	?	0	79µM	0	0	?
COc1ccccc1C1Nc2cccc3cccc(c23)N1	0	?	56.2µM	0	0	0
Brc1ccc(C=C2C=c3ccccc3=C2)cc1	-	35µM	-	0	-	-
N[C@@]1(C(=O)O)CN[C@@H](C(=O)O)C1	0	-	22µM	-	-	-
O=C1C(c2ccc(C(F)(F)F)cc2)=C(Nc2ccc(Cl)cc2)c2ccccc21	0	0	-	0	0	-
CCS(=O)(=O)n1nc(-c2ccc(Cl)cc2)nc1SC	0	0	56µM	0	0	0
O=C(O)C1C2C=CC(CC2)C1C(=O)O (stereo not drawn)	0	0	39.8µM	0	0	?
COc1ccc(N(Cc2ccccc2)C(=O)c2nc(SC)ncc2Cl)cc1	0	0	-	0	0	-
COc1ccc(-n2c(N)c(C(=O)NCc3ccco3)c3nc4ccccc4nc32)c(OC)c1	0	0	?	0	0	0
Cc1ccc(NCCC(=O)c2cccs2)cc1C	?	4.5µM	0	0	0	?
CC(C)(C)Cc1nnc(NS(=O)(=O)c2ccc(F)cc2)s1	0	0	0	0	0	?
COC(=O)c1ccc(C(=O)NN)cc1	0	0	0	0	0	0
O=C(CCN1CCOCC1)NNC(=S)NC(=O)c1ccccc1	0	0	45µM	0	0	0
S=C(Nc1ccccc1)Nc1ccccn1	-	-	-	-	0	0
O=c1oc2ccccc2c(N2CCN(c3ccccc3F)CC2)c1CN1CCCC1	0	0	-	0	0	-
Oc1ccc(Cn2ccnc2)c2cccnc12	0	0	0	0	0	0
CCCC(O)(CCC)C(=O)NN(C(=O)CCl)c1ccccc1	0	11.2µM	0	0	0	0
CCn1c2ccccc2c2nnc(SCc3ccc(C(=O)OC)o3)nc21	0	0	32µM	0	0	0
O=C(CN1C(=O)C2CCCCC2C1=O)Nc1nc(-c2ccccn2)cs1 (stereo not drawn)	0	0	16µM	0[11.4 µM]	0	24µM
COc1cc(NC2c3ncccc3C(=O)N2Cc2ccco2)cc(OC)c1 (stereo not drawn)	0	0	45µM	0	?	0
